Screens from PubChem.
CYP2C9 inh – blockers of cytochrome P450 2C9 activity – biochemical, luminescence, ADME assay, primary screen; P11712; CYP2C9 Supersomes, luciferin-H conversion; inhibition, % at 5 µM; 20% of 96,000 active; AID 777, 2007;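 active = blocking of liver enzyme CYP2C9 beyond about 50% at 5 µM, limit read from the data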
CYP2C9 act – human CYP2C9 activators, primary screen, biochemical, luminescence; Cytochrome P450 2C9 (Homo sapiens), P11712; recombinant CYP2C9, luciferin-H conversion; active compounds read high; factor 1 = untreated enzyme, 0 = blocked; activation factor at 5 µM; 1.4% of 96,000 active; AID 1024, 2008;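 active = activation factor of 2 or more for CYP2C9 at a 5 µM dose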;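 also: 0 = sulfaphenazole-blocked wells and 1 = vehicle-only wells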
CYP2C19 inhib – blockers of cytochrome P450 2C19 activity – biochemical, luminescence, ADME assay, primary screen; P33261; inhibition, % at 5 µM; CYP2C19 Supersomes, luciferin-H EGE luminescence, 30 min; 21% of 96,000 active;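 active = CYP2C19 inhibition above a set limit at 5 µM in the primary screen, cut at about 50% in these data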;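 also: plate controls were negative control wells for no effect and 2.5 mM tranylcypromine positive control for full effect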
EphB4 antag – EphB4-ephrin-B2 interaction antagonists, primary screen, biochemical, TNYL-RAW peptide probe, fluorescence polarization; EphB4 LBD / TNYL-RAW-Alexa532 peptide; inhibition, % at 7 µM; Ephrin type-B receptor 4 (Homo sapiens), P54760; 0.15% of 97,000 active;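 active = inhibition above the screen-wide mean inhibition plus 3 SD, cut at about 15% in these data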;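 also: 0% = DMSO wells and 100% = excess unlabeled TNYL-RAW peptide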
CYP2C19 activ – human CYP2C19 activators, primary screen, biochemical, luminescence. recombinant CYP2C19, luciferin-H EGE luminescence; active compounds read high; 0 = fully inhibited enzyme, 1 = untreated enzyme. Cytochrome P450 2C19 (Homo sapiens), P33261. AID 1025, 2008. activation factor at 5 µM. 96,000 tested, under 10 active;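 active = activation factor of at least 2 at 5 µM in the primary screen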;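 also: 0 = wells with 2.5 mM tranylcypromine and 1 = vehicle-only wells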
* = called active by the depositor; / = no result given. This is a sample that favours compounds with a hit; in the whole collection about 27% have one here.

SMILES | CYP2C9 inh | CYP2C9 act | CYP2C19 inhib | EphB4 antag | CYP2C19 activ
CCN=C1SC(C(=O)Nc2cccc(C)c2)CC(=O)N1CC (stereo unspecified) | -141.3 | 2.4* | 80.2* | -4.6 | 0.2
Cc1ccc(Cn2nnc3c(=O)[nH]c(C4CCCN(C(=O)Nc5ccc(F)cc5)C4)nc32)cc1 (stereo unspecified) | -1.0 | 1 | -7.0 | 7.7 | 1.1
COC(=O)C1=C(Nc2ccc(C)cc2)C=C(C)C(C(=O)OC)C1c1cccc(OC)c1 (stereo unspecified) | / | / | / | 4.7 | /
Cc1cc(NC(=O)CCC(=O)N(CC2CCCO2)C(C(=O)NC2CCCC2)c2cccnc2)no1 (stereo unspecified) | 0.4 | 1 | -5.3 | 5.2 | 1.1
N#CC(c1cccc(C(F)(F)F)c1)(c1ncc(C(F)(F)F)cc1Cl)N1CCOCC1 (stereo unspecified) | 42.4 | 0.6 | 52.0* | 0.8 | 0.5
Cc1cc(NS(=O)(=O)c2ccc(NC(=O)CCN3C(=O)c4ccccc4C3=O)cc2)no1 | 49.6 | 0.5 | 1.1 | -3.6 | 1
NC(=O)c1ccccc1N/C=C/C(=O)c1ccco1 | 29.0 | 0.7 | 59.6* | 1.3 | 0.4
CCn1c(SCC(=O)NCCc2ccc(F)cc2)nnc1-c1cccs1 | 14.4 | 0.9 | 12.3 | 1.3 | 0.9
O=C(NC1CC1)c1nc2c(nnn2Cc2ccccc2Cl)c(=O)[nH]1 | / | / | / | -7.0 | /
N#C/C(Cn1c[n+](NC(=O)Nc2ccccc2)cn1)=N/O | 19.1 | 0.8 | 17.9 | -3.2 | 0.8
Cc1ccccc1CN1C(=O)C(O)(CC(=O)c2ccncc2)c2ccccc21 (stereo unspecified) | 40.6 | 0.6 | 90.5* | 4.0 | 0.1
Cc1ccc(C)c(N2CCN(S(=O)(=O)c3ccc4c(c3)CCC(=O)N4)CC2)c1 | 78.5* | 0.2 | 35.0 | 2.8 | 0.7
Clc1ccc(SCc2cc(Cl)nc(-c3ccccc3)n2)cc1 | / | / | / | 3.8 | /
COc1cc(/C=N/n2cnnc2)ccc1OCc1ccccc1 | 67.7* | 0.3 | 69.8* | -2.8 | 0.3
O=C(Cn1nc(Cc2ccncc2)c2ccccc2c1=O)N1CCc2ccccc2C1 | 79.7* | 0.2 | 88.5* | -0.2 | 0.1
COc1cccc(-c2nn(C)c3sc(C(=O)N4CCOCC4)cc23)c1 | 60.0* | 0.4 | 31.6 | -1.4 | 0.7
CCOc1ccc(S(=O)(=O)NCc2ccncc2)cc1 | 79.4* | 0.2 | 100.4* | 3.9 | 0
O=C(NCc1ccc(F)cc1)c1ccc(CS(=O)(=O)Cc2ccc(F)cc2)o1 | 27.1 | 0.7 | 48.4 | -5.7 | 0.5
C=CCNC(=O)CCNS(=O)(=O)c1ccc(Br)cc1 | -58.8 | 1.6 | 20.5 | -11.8 | 0.8
CC1(C)C(=O)OC(C(=O)c2ccccc2)C(C)(C)C1=O (stereo unspecified) | 58.3* | 0.4 | 91.3* | 0.2 | 0.1
Nc1nc(SCc2c(F)cccc2Cl)[nH]c(=O)c1-c1ccccc1 | -0.9 | 1 | -0.7 | -2.3 | 1
COc1ccc(-c2nn3c(C4CCCCC4)nnc3s2)cc1OC | 63.9* | 0.4 | 73.7* | 2.9 | 0.3
Cc1ccc(Sc2oc(/C=N/n3cnnc3)cc2Br)cc1 | 16.1 | 0.8 | 99.8* | 0.7 | 0
COC(=O)CC1=C(C(=O)OC)C(c2cc(OC)c(OC)cc2OC)C(C#N)=C(N)O1 (stereo unspecified) | 48.6 | 0.5 | 34.0 | -5.1 | 0.7
Cc1cc2oc(=O)cc(COC(=O)Cn3cnnn3)c2cc1C(C)C | / | / | / | 1.0 | /
CCOC(=O)C1=C(NC(=S)NC(=O)c2ccccc2)c2ccccc2CC1C(C)C (stereo unspecified) | 77.0* | 0.2 | 41.1 | 5.8 | 0.6
CCOC(=O)c1nn(-c2ccc(F)cc2)c(-c2ccccc2)c1C(=O)c1ccccc1 | 31.4 | 0.7 | 1.1 | 3.1 | 1
Nc1cc(Cl)ccc1N1CCOCC1 | 9.3 | 0.9 | 26.0 | -7.9 | 0.7
O=C(NCCCN1CCCC1=O)c1cccs1 | -2.3 | 1 | 11.7 | / | 0.9
